Assay outcomes: PubChem BioAssay, The Scripps Research Institute Molecular Screening Center
Many of the other results were omitted from the sample, so hits are more common in it than they were.
GBA activity up = GBA activity enhancers in patient fibroblasts, primary screen, cell-based | Lysosomal acid glucosylceramidase (Homo sapiens), P04062 | L444P Gaucher fibroblasts, 4-MU-glucoside fluorescence, 3 days | activation, % at 10 µM | hit rate 0.44% among 30,000; in the data active = activation above about 65%
Large screens that a line does not name were inactive.

CC(=NCC1CCCO1)c1c(O)n(Cc2ccccc2)c(=O)[nH]c1=O (configuration not stated)	none
CC(C)OC(=O)C1C(=O)NC2(C)CC1c1ccccc1O2 (configuration not stated)	none
O=C1c2ccccc2C2(c3ccc(Cl)cc3)NCCN12 (configuration not stated)	none
CN(C)P1(N(C)C)=Nc2c(c(N)nn2C)C(c2ccccc2)=N1	none
CCC(=O)N1c2ccc(S(=O)(=O)CCC(=O)N3CCC4(CC3)OCCO4)cc2CC1C (configuration not stated)	none
O[C@@H]1CCCC[C@H]1N1CCC(c2ccccc2)CC1	none
O=C1CC(=O)N(c2ccc3c(c2)OCO3)C(=O)N1	GBA activity up 81
CC12CNCC(C)(CNC1)C2O (configuration not stated)	none
O=c1cccc2n1CC1CC2CN(Cc2cccc(Cl)c2Cl)C1 (configuration not stated)	GBA activity up 404
Cc1cc(N2C(=O)C3CCCN3C2c2sccc2C)no1 (configuration not stated)	none
